# PubChem BioAssay AID743269 (The Scripps Research Institute Molecular Screening Center, 2014)
# About 2,400 (0.65%) of roughly 370,000 compounds were called active. The full list was thinned out, with actives kept by preference. A number with no mark means an inactive call.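 How the source made its calls: active means inhibition above the screen-wide mean plus 3 SD (cut at about 13% in these data); inactive means the rest.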
# System: HIV-1 integrase (with human LEDGF/p75)
# Test: blockers of LEDGF/p75-dependent integrase strand transfer – biochemical, TR-FRET, high throughput, primary screen (AID 743269);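 further: signal is the Cy5 over europium emission ratio at 671 and 618 nm; 0% = plate median of compound wells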
# Conditions: TR-FRET IN-LEDGF/p75 DNA integration, Eu/Cy5; at 3.7 µM; hits give high values
row,SMILES,inhibition
1,O=C(CCCCCN1C(=O)C2C3C=CC(C3)C2C1=O)Nc1ccccn1 (stereo not given),1.71%
2,CC1(C(=O)NCc2ccc3c(c2)OCO3)CCN1CCc1ccccc1 (stereo not given),3.29%
3,CCCC1CCC2(CCCN2CCOC(=O)NCc2ccccc2)CC1 (stereo not given),-0.38%
4,CCOc1ccc(-n2c(SCC(=O)Nc3cc(C)c(NC(=O)c4ccccc4)cc3OC)nnc2-c2cccs2)cc1,1.97%
5,Cc1ccc(-n2c(SCC(=O)Nc3cccc4ccccc34)nnc2-c2ccccn2)cc1,-0.35%
6,CN(CCO)c1cccc2c1S(=O)(=O)N(Cc1cn(Cc3ccc(C(F)(F)F)cc3)nn1)Cc1ccccc1O2,5.32%
7,COc1cc(/C=C2\CCCc3c2nc2ccccc2c3C(=O)O)cc(Cl)c1O,30.4% (active)
8,O=C(COC(=O)Cc1ccc(Br)cc1)Nc1ccc(N2CCOCC2)cc1,-6.57%
9,O=C(O)C(CCc1ccccn1)c1ccccc1 (stereo not given),0.2%
10,COc1ccc(C2Nc3ccccc3C(=O)N2Cc2cccs2)cc1COc1c(C)cccc1C (stereo not given),-0.72%
11,CCN(CC)CCOc1ccc2c(c1)C(=NNC(=O)c1ccccn1)c1cc(OCCN(CC)CC)ccc1-2,19.1% (active)
12,COc1ccc(N2CCN(CCNS(=O)(=O)c3ccc(C(C)(C)C)cc3)CC2)cc1,1.13%
13,Cn1c(SCC(=O)N2CCCC2)nnc1-c1ccc2c(c1)OCO2,0.18%
14,FC(F)(F)c1cccc(Cn2ccc3ccc(-c4ccc5ccn(Cc6ccccc6)c5c4)cc32)c1,3.37%
15,CC(=O)C1(C(=O)Nc2nccs2)CC(c2ccccc2C(F)(F)F)=NO1 (stereo not given),1.17%
16,COc1ccc(NC(=O)C(NC(C)=O)C(=O)NCc2ccccc2Cl)cc1 (stereo not given),41.8% (active)
17,CC(=O)Nc1ccc(NC(=O)CSc2nnc(COc3ccccc3C)n2CC2CCCO2)cc1 (stereo not given),-8.13%
18,CN(C)/C=C/C(=O)c1cnc2sccn2c1=O,16.3% (active)
19,Cc1ccc(S(=O)(=O)N[C@H](CO)C(C)C)cc1,4.45%
20,O=C(COC(=O)CCC(=O)c1cccs1)NCc1ccco1,38.8% (active)
21,COc1ccccc1C1C(C#N)=C(N)Oc2c1c(-c1ccccc1)nn2-c1ccccc1 (stereo not given),43.4% (active)
22,O=S(=O)(c1ccccc1)N1CCC(c2nc3ccccc3o2)CC1,-3.8%

row,SMILES,inhibition
1,Cn1c(SCc2nc3ccccc3s2)nnc1-c1ccc2c(c1)OCO2,14.7% (active)
2,Cc1ccc(C(=O)N(Cc2ccccn2)CC2CCCO2)cc1 (stereo not given),-1.5%
3,Cc1cc(=O)oc2c3c(cc(OCC(=O)NCC(O)c4ccccc4)c12)OC(C)(C)CC3 (stereo not given),-5.46%
4,Cc1cc(C)nc(NC(=S)N2CCN(c3ccc(C(F)(F)F)cn3)CC2)c1,4.81%
5,Cc1ccc(C)c(OCCC(=O)OCC(=O)N2CCN(c3ccccc3)CC2)c1,-9.14%
6,Cc1ccnc(NS(=O)(=O)c2ccc(NC(=O)c3ccc(S(=O)(=O)N4CCOCC4)cc3)cc2)n1,-0.6%
7,C=CCN1C(=O)[C@@H](CC(=O)NCCCCc2ccccc2)[C@]2(C(=O)OCC)CCCCC/C=C/12,-2.38%
8,O=C(CN1CCC(NC(=O)NCc2ccccc2)CC1)Nc1ccc2c(c1)OCCO2,0.58%
9,Cc1ccccc1CN1CCCCC(NC(=O)Nc2ccccc2F)C1=O (stereo not given),-1.11%
10,CN(C)S(=O)(=O)c1cccc(C(=O)N/N=C\c2ccco2)c1,-0.56%
11,O=C(Nc1ccc(F)cc1)c1cccnc1N1CCOCC1,1.85%
12,Cc1ccc(-c2nnc(SCC(=O)Nc3ccc(Oc4ccccc4)cc3)n2Cc2ccco2)cc1,-1.74%
13,CCc1ccccc1NC(=O)CSc1nnc(-c2cccs2)o1,1.45%
14,COc1cccc(N(C)C(=O)[C@@H](C)[C@@H](O)c2ccc3ccccc3c2)c1,2.81%
15,CCC(=O)c1c(CC)c2n3c1=CC[C@H]3CC(Br)C=2 (stereo not given in full),-2.29%
16,CCC(c1ccc(NC(=O)OC(C)(C)C)cc1)c1cc(OC)cc(OC)c1 (stereo not given),-0.14%
17,COc1ccc(-c2cc(-c3nnc(SCc4ccc([N+](=O)[O-])cc4)n3N)[nH]n2)cc1,-1.38%
18,O=C(CN(C(=O)c1csnn1)c1cccc(Cl)c1)NC1CCCC1,27.8% (active)
19,Clc1cc(NC2CCCCC2)ncn1,21.7% (active)
20,COc1ccc(C2CC(c3cccs3)=NN2c2nc(C)c(C(C)=O)s2)cc1OC (stereo not given),-0.06%
21,CC(C)(C)OC(=O)NCc1cc(F)ccc1/C=C/S(=O)(=O)NCCc1ccccc1,1.04%
22,Cc1ccc(C(=O)C2CCN(CC(=O)NCCC(C)C)CC2)cc1,0.16%

row,SMILES,inhibition
1,COc1ccc([N+](=O)[O-])cc1NC(=O)COC(=O)/C=C/c1ccco1,-5.28%
2,COc1ccc(C#CCNCc2ccc(OC)cc2OC)cc1,-3.69%
3,COc1ccc(CN2CCN(Cc3cn(C)nc3-c3ccccc3)CC2CCO)c(C)c1C (stereo not given),3.11%
4,O=C1CC[C@@]23CCCN2C(=O)CCC[C@H]3[C@H]1Cc1ccccc1,-0.34%
5,C=CCOC/C=C/C#CCN(CC=C)Cc1ccc(OC)cc1OC,5.5%
6,COC(=O)C[C@@H]1CC[C@@H]2[C@@H](COc3ccc(NC(=O)Nc4ccc(F)c(F)c4)cc3C(=O)N2C)O1,0.03%
7,CC(=O)O[C@H]1CC[C@@]2(C)[C@@H](CC[C@@H]3[C@@H]2CC[C@]2(C)[C@@H](C(C)(C)O)C[C@@H]32)C1,0.72%
8,COC(=O)C[C@@H]1CC[C@@H]2[C@H](COc3ccc(NC(=O)c4cccc(F)c4)cc3C(=O)N2C)O1,7.98%
9,Cc1ccc(C(=O)OC(C)CN2CCOCC2)cc1 (stereo not given),57.5% (active)
10,COc1ccc(C(=O)CSc2nnc(-c3cnccn3)n2-c2ccc(C)cc2)cc1,0.86%
11,CC(=O)Nc1ccc(C(=O)Nc2nc(-c3cc(C)n(Cc4ccccc4)c3C)cs2)cc1,17.7% (active)
12,COc1cccc(/C=C2\CC3(OC(C)=O)CCCN2C3)c1 (stereo not given),-3.9%
13,c1ccc(C2=Nc3cccc4cccc(c34)N2)cc1,15.3% (active)
14,CN(C)Cc1cn(-c2ccc(-c3noc4c3C(=O)N(CC(=O)N3CCOCC3)CC4)cc2)nn1,-1.95%
15,CN1CCN(C(=O)/C(=C\c2cccs2)NC(=O)c2cccs2)CC1,-1.57%
16,Cc1cc(Oc2ccc(Cl)cc2)nc(SCC(=O)c2ccccc2)n1,35.9% (active)
17,Oc1c(C=Nc2cccc3nsnc23)ccc2ccccc12,25.6% (active)
18,COC(=O)c1cccc(Cn2ccc3ccc(-c4ccc5ccn(C(=O)C6CCCCC6)c5c4)cc32)c1,0.91%
19,COc1ccc(CSc2nnc(SCC(=O)Nc3ccccc3C(F)(F)F)s2)cc1,-4.35%
20,COc1ccc(-n2c(COc3ccccc3)nnc2SCC(=O)Nc2ccc3c(c2)OCO3)cc1,-0.67%
21,O=C(CN1CCN(S(=O)(=O)c2cc(Cl)ccc2Cl)CC1)c1ccc(O)c(O)c1,50.6% (active)
22,CC(C)CNc1cccc2c1S(=O)(=O)N(Cc1cn(Cc3ccc(Cl)cc3)nn1)Cc1ccccc1O2,4.9%

row,SMILES,inhibition
1,Cc1ccc(OCc2nnc(SC/C=C/c3ccccc3)n2Cc2ccco2)cc1,1.59%
2,COC(=O)C1CN(Cc2ccc(F)cc2)CCS(=O)(=O)N1Cc1ccc(Cl)cc1 (stereo not given),-0.83%
3,CC(C)Cn1c(N)c(C(=O)NCc2cccs2)c2nc3ccccc3nc21,23.8% (active)
4,COc1ccc(N2CCN(CCNS(=O)(=O)c3ccc(Cl)s3)CC2)cc1,-1.84%
5,CCN1CCN(C(=O)C2CCN(S(=O)(=O)c3cc(Cl)ccc3Cl)CC2)CC1,1.63%
6,O=C(NC1CCC1)c1ccc(C#CC2CC2)cn1,0.75%
7,CN(CC(=O)Nc1ccc(S(=O)(=O)N2CCCC2)cc1)Cc1ccc(Cl)c(Cl)c1,30.4% (active)
8,Cc1c(CC(=O)N2CCN(C(=O)C3COc4ccccc4O3)CC2)c(=O)oc2c(O)c(O)ccc12 (stereo not given),67.8% (active)
9,CCOC(=O)[C@]12CCCC3=C1N(CCC3)C(=O)[C@@H](CC(=O)NCc1cccs1)C2,-1.84%
10,O=C(Nc1cccc2c1CCCC2)C1CCN(C(=O)NC2CCCCC2)CC1,-1.21%
11,O=C(NCC1COc2ccccc2O1)c1ccc(NC(=O)c2cc(F)ccc2F)cc1 (stereo not given),-2.1%
12,CCCCCCN1CCS(=O)(=O)N(Cc2ccc(C(F)(F)F)cc2)C(C(=O)OC)C1 (stereo not given),-2.95%
13,Cc1cc(NC(=O)COC(=O)/C=C/c2ccc(C)o2)no1,-2.47%
14,COc1ccc(-c2cc(-c3nnc(SCC(=O)Nc4cccc5ccccc45)n3N)[nH]n2)cc1,-3.91%
15,C/C(=N\Nc1ccc(Cl)nn1)c1ccccc1O,-4.19%
16,Cc1ccc(-n2c(SCC(=O)Nc3ccc(S(=O)(=O)Nc4nccs4)cc3)nnc2-c2ccncc2)cc1,-1.61%
17,COc1ccc2c(c1)CN1CN(CCc3ccccc3)S(=O)(=O)CC21 (stereo not given),3.16%
18,Cc1c(Cl)c([N+](=O)[O-])nn1Cc1ccc(C(=O)N/N=C\c2cc(Cl)ccc2O)o1,-2.68%
19,O=C(NCCc1c[nH]c2ccccc12)OCc1cn(-c2c(F)cccc2F)nn1,4.42%
